# Compound activity deposited in PubChem by several laboratories.
# This is a sample that favours compounds with a hit; in the whole collection about 0.78% have one here.
# NR5A2 inv ag: suppresses constitutive activity of human LRH-1; AID 602396; inhibition, % at 3.6 µM; HEK293T StAR-luciferase reporter, LRH-1 transfected, 24 h; actives 0.13% (n = 360,000);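 active = inhibition above the mean inhibition of all tested compounds plus 3 SD, cut at about 73% in these data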;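 note: 0% = DMSO wells and 100% = reporter-only cells lacking LRH-1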
# SRC3 inh: human NCOA3 inhibition | Q9Y6Q9 | HEK293 GAL4-SRC3 luciferase reporter, luminescence | inhibition, % at 3.6 µM | actives 0.17% (n = 360,000);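 active = inhibition above a per-campaign cutoff, the mean of all compounds plus 3 SD, cut at about 60% in these data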;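 note: 0% = DMSO-treated cells and 100% = gossypol-treated cells at 36 µM; higher means less SRC3-driven luciferase light from the GAL4 reporter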
# Target sequence (Q9Y6Q9 whole entry, looked up, the tested form may be a part): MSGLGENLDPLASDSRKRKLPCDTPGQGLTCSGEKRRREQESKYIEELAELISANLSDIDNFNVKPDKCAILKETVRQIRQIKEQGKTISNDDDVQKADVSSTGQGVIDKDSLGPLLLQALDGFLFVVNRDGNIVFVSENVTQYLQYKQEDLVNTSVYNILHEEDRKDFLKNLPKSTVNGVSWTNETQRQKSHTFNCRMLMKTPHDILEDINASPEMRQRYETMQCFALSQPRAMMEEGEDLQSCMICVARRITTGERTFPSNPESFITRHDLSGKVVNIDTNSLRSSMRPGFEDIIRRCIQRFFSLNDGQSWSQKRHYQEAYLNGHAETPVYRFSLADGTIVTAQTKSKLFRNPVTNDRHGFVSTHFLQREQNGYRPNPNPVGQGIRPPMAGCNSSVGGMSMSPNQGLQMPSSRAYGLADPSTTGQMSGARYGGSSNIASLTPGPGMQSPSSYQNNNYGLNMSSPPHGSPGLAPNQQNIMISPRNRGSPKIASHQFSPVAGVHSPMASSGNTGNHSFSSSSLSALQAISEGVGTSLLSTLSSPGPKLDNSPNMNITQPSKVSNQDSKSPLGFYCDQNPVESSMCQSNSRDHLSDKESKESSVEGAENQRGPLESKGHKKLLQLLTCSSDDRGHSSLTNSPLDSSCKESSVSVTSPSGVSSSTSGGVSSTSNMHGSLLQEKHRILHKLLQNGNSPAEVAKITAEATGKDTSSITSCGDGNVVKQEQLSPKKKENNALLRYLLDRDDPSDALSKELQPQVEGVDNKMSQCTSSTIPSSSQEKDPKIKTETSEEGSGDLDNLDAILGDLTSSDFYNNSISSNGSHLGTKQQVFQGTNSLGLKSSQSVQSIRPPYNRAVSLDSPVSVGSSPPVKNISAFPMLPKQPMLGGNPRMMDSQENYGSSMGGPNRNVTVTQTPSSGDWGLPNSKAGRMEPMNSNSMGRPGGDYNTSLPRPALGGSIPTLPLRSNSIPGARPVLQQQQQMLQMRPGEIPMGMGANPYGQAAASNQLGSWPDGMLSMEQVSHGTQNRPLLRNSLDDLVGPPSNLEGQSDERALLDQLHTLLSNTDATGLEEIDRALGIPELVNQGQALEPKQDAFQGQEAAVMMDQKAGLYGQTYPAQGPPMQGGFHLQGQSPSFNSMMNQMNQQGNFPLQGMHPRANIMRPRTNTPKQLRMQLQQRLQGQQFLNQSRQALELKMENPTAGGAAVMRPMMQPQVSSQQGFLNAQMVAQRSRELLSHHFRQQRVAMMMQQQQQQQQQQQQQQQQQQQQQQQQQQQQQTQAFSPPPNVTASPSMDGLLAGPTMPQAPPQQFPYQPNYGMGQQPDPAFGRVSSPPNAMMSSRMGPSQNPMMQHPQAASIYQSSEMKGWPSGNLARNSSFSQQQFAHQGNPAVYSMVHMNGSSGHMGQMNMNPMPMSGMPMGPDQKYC
# SRC2 inh: human SRC2 (NCOA2) inhibition; Q15596; HEK293 GAL4-SRC2 luciferase reporter, luminescence; inhibition, % at 9 µM; actives 0.17% (n = 370,000); AID 651957;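 active = inhibition above the mean inhibition of all tested compounds plus 3 SD, set per campaign, cut at about 52% in these data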;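 note: 0% = DMSO treated cells and 100% = cells given Gossypol at 36 µM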
# SRC1 inh: inhibitors of human steroid receptor coactivator 1 (SRC1) | Q15788 | actives 0.12% (n = 360,000) | HEK293 GAL4-SRC1 luciferase reporter, luminescence | inhibition, % at 3.6 µM;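 active = inhibition above the campaign mean plus 3 SD, with each screening campaign given its own cutoff, cut at about 60% in these data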;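 note: 0% = DMSO treated cells and 100% = gossypol at 36 µM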
# EBV LMP1 NFkB: Epstein-Barr LMP1 NF-kappaB reporter inhibition; LMP1-induced NF-kappaB luciferase reporter cells, luminescence; inhibition, % at 12.5 µM; actives 0.69% (n = 350,000); AID 504558; in the data active = inhibition above about 41%;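 note: 0% = neutral control wells and 100% = reference inhibitor control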
# Active calls of the source: *; ? = inconclusive; nt = no result shown; ! = not active in a repeat.
SMILES,NR5A2 inv ag,SRC3 inh,SRC2 inh,SRC1 inh,EBV LMP1 NFkB
CC[C@@H](O)C[C@H]1CCC[C@@]2(C[C@@H]3OC(=O)/C=C/[C@@](C)(O)[C@@H](O)[C@H](C)[C@@H](O)[C@H](OC4CCC(N(C)C)C(C)O4)[C@@H](O)[C@](C)(O)CCCCC/C=C/[C@@H]4CC(C)(C)O[C@@]4(O)C[C@H](O2)[C@H]3C)O1 (stereo partly specified),92*,73*,-17,69*,24
CC(=O)OC[C@]12CCC(C)=C[C@H]1O[C@@H]1[C@H](O)[C@@H](OC(C)=O)[C@@]2(C)[C@]12CO2,102*,95*,75*,95*,74*
C[C@@H]1CC[C@H]2[C@@H](C)C(=O)O[C@@H]3O[C@@]4(C)CC[C@@H]1[C@]32OO4,23,-2,9,6,-11
O=C(OC1CCN(CCCl)CC1)C(c1ccccc1)c1ccccc1,-7,6,-9,7,51*
C=C1C(=O)O[C@@H]2C[C@@H](C)[C@@H]3C=CC(=O)[C@@]3(C)[C@@H](O)[C@H]12,87*,61,85*,37,94*
S=P(N1CCCCCC1)(N1CC1)N1CC1,5,3,7,9,16
COC(=O)C12CCc3cc(OC)ccc3C1=CC(=O)C2 (stereo unspecified),-24,-21,-3,-10,0
OCC(Cl)CCl (stereo unspecified),-10,-7,2,-17,-4
C[C@H]1CCC/C=C/[C@@H]2C[C@H](O)C[C@H]2[C@H](O)/C=C/C(=O)O1,90*,68*!,26,23,-119
COC(=O)C12OCC34C(CC5C(C)=C(O)C(=O)CC5(C)C3C(O)C1O)OC(=O)C(OC(=O)/C=C(\C)C(C)C)C24 (stereo unspecified),98*,94*,74*,96*,95*
CC[C@@]1(O)C(=O)OCc2c1cc1n(c2=O)Cc2cc3c(NC(=O)CN)cccc3nc2-1,46,44,7,26,77*
O=Cc1cn(Cc2cccc([N+](=O)[O-])c2)c2ccccc12,81*,30,32,41,89*
CS(=O)(=O)c1ccc(C2=C(CNC(=O)c3nccs3)[C@H]3CC[C@@H](C2)N3CCOc2ccccc2)cc1,-36,-18,8,8,3
Cn1ncc(Cl)c1C(=O)N1CCC2(CC1)OCCO2,9,5,-1,-30,-6
Nc1ncnc2c1ccn2[C@@H]1O[C@H](CO)[C@@H](O)[C@H]1O,103*,89*,64*,82*,92*
COc1ccc2c(c1)[nH]c1c(C)nccc12,38,73*,48,71*,38
CCOC(=O)C(NC(=O)C(Cc1ccc(N(CCCl)CCCl)cc1)NC(C)=O)C(C)C (stereo unspecified),-6,8,12,-8,-2
Clc1ccc(C[n+]2c(-c3ccccc3)cc(-c3ccccc3)cc2-c2ccccc2)cc1,83*,75*,10,42,?
COc1ccc(OC(=O)N(C)C[C@@H]2OCc3cnnn3CCCC(=O)N([C@H](C)CO)C[C@H]2C)cc1,26,6,0,-10,-41
Oc1ccc2c3c1O[C@H]1[C@@H](O)CC[C@@]4(O)[C@@H](C2)N(CC2CCC2)CC[C@]314,-35,-23,15,5,69*!
CC(=O)c1c(C)n(C2CCCCC2)c2ccc(O)cc12,38,69*,25,73*,70*
COc1ccc(CC2NCC(O)C2OC(C)=O)cc1 (stereo unspecified),103*,95*,68*,95*,88*
CC(=O)N1c2ccccc2C(c2ccccc2)=NCC1C(=O)NCc1ccccc1 (stereo unspecified),nt,nt,-9,nt,nt
CN1C(=O)CCS(=O)(=O)C1c1ccc(Cl)cc1 (stereo unspecified),nt,nt,2,nt,nt
CC1=C(C)CC2(C(=O)NC(=O)NC2=O)C(C)C1 (stereo unspecified),13,-4,-20,6,4
SMILES,NR5A2 inv ag,SRC3 inh,SRC2 inh,SRC1 inh,EBV LMP1 NFkB
CN(C)c1ccc(/C=C/C=C/c2sc3ccccc3[n+]2C)cc1,47,39,9,32,21
CC(=O)OC1C(=O)OCC23CCC4(C)OC4C2OC2CC(OC(=O)C=CC=CC(=O)OCCC1C)C3(C)C21CO1 (stereo unspecified),98*,93*,72*,96*,81*
Cc1cccc(C)c1-n1nnnc1C(CCc1ccccc1)N1CCC(n2c(=O)[nH]c3ccccc32)CC1 (stereo unspecified),-9,84*,-5,32,nt
C[C@]12CCC3C(CC[C@@H]4C[C@H](O)CC[C@]34C)C1CCC2=O (stereo partly specified),-24,-3,13,11,8
CC(=O)OC1CC(OC2C(O)CC(OC3C(O)CC(OC4CCC5(C)C(CCC6C5CCC5(C)C(C7=CC(=O)OC7)CCC65O)C4)OC3C)OC2C)OC(C)C1OC1OC(CO)C(O)C(O)C1O (stereo unspecified),99*,89*,60*,92*,76*
CCN1/C(=C\C=C\C2=[N+](CC)c3ccccc3C2(C)C)C(C)(C)c2ccccc21,91*,81*,nt,75*,71*
CCOC(=O)CNC(=O)N1Cc2cc(Br)ccc2-n2nncc2C1,nt,nt,20,nt,nt
O=C1CN=C(c2ccc[nH]2)c2cc(Cl)ccc2N1,40,51,53*,53,57*
COc1ccc(CCNCc2cccn2C)cc1,-9,-6,5,0,69*
CC1(C)C(=O)CC[C@@]2(C)C1=CCC1C2CC[C@]2(C)C(=O)CCC12 (stereo partly specified),-8,3,-30,2,1
C[C@@H]1O[C@@H](O[C@@H]2C=C3CCC4C(CC[C@]5(C)[C@@H](c6ccc(=O)oc6)CC[C@]45O)[C@@]3(C)CC2)[C@H](O)[C@H](O)[C@H]1O (stereo partly specified),103*,93*,71*,90*,88*
COC(=O)C1=C(c2ccc(OC(F)(F)F)cc2)C[C@@H]2CC[C@H]1N2C(=O)NCc1cccc2ccccc12,-5,21,12,15,12
O=C(CN1C(=O)CN=C(c2ccccc2)c2cc(Cl)ccc21)NC1CCCCC1,nt,nt,22,nt,nt
Cc1ccc2nc(-c3ccc(CN4CCC(n5nnc6ccccc65)CC4)cc3)c(-c3ccccc3)nc2c1,nt,nt,19,nt,nt
